Key:
[1] = molecular target: Ephrin type-A receptor 5 (Homo sapiens) (UniProt P54756); details: at 10 µM
[2] = molecular target: T1, Ephrin type-A receptor 3 (Homo sapiens) (UniProt P29320); details: at 10 µM
T1 sequence (whole entry): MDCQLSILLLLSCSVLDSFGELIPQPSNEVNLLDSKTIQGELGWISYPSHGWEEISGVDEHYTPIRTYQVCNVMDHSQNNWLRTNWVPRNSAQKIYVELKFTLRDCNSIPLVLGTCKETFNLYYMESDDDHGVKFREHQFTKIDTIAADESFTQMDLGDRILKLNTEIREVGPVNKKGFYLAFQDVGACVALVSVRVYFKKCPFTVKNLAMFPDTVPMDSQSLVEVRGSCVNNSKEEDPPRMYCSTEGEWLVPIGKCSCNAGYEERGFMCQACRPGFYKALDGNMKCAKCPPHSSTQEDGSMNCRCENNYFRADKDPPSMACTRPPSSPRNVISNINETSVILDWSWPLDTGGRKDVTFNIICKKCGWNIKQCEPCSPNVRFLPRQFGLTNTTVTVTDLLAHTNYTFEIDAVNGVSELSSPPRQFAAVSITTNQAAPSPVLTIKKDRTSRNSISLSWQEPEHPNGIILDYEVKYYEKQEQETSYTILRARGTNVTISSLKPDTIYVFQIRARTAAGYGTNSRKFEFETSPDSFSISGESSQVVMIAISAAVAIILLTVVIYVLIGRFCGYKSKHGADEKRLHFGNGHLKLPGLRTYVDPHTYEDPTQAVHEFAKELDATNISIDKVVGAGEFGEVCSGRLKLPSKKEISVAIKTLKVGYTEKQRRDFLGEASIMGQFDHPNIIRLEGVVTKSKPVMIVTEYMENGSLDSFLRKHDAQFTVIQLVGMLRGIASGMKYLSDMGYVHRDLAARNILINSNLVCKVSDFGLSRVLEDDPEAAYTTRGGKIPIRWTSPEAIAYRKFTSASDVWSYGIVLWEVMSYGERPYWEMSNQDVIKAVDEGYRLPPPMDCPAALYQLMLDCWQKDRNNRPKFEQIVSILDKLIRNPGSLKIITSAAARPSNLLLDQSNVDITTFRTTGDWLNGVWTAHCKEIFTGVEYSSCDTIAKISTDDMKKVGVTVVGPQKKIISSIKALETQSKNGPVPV

[3] = molecular target: Ephrin type-A receptor 4 (Homo sapiens) (UniProt P54764); details: at 1 µM
[4] = molecular target: Ephrin type-A receptor 4 (Homo sapiens) (UniProt P54764); details: at 10 µM
[5] = molecular target: Ephrin type-A receptor 5 (Homo sapiens) (UniProt P54756); details: at 1 µM
[6] = molecular target: Ephrin type-A receptor 7 (Homo sapiens) (UniProt Q15375); details: at 1 µM
[7] = molecular target: Ephrin type-A receptor 7 (Homo sapiens) (UniProt Q15375); details: at 10 µM
[8] = molecular target: T2, Ephrin type-A receptor 8 (Homo sapiens) (UniProt P29322); details: at 1 µM
T2 sequence (whole entry): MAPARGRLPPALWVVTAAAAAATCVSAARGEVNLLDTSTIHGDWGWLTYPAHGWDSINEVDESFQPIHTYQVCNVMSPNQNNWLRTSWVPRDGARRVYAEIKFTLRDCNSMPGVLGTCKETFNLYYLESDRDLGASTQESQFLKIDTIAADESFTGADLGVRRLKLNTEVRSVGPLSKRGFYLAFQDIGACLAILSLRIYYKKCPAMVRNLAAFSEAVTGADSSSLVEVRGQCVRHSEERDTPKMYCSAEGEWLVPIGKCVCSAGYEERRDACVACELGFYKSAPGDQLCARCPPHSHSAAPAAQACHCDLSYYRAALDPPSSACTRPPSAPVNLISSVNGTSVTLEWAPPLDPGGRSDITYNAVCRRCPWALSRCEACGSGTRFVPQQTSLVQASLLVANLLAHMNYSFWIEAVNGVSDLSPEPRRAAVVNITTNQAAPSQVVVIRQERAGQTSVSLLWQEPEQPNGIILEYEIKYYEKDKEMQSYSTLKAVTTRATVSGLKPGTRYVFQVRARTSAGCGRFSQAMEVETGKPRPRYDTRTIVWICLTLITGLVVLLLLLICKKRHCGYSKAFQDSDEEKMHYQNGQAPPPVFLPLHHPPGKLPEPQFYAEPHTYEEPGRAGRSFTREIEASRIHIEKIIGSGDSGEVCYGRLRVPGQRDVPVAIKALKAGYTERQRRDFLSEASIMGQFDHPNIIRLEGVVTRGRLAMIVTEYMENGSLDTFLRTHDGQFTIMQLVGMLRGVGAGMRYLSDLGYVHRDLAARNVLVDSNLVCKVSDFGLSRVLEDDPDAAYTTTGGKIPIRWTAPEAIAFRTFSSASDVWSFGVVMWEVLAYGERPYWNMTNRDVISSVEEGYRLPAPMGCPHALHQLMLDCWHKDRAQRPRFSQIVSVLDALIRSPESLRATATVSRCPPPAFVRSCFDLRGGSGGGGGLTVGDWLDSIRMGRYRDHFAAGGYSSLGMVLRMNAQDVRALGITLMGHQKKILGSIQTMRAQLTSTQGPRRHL

[9] = molecular target: T2, Ephrin type-A receptor 8 (Homo sapiens); details: at 10 µM
[10] = molecular target: T3, Ephrin type-B receptor 1 (Homo sapiens) (UniProt P54762); details: at 1 µM
T3 sequence (whole entry): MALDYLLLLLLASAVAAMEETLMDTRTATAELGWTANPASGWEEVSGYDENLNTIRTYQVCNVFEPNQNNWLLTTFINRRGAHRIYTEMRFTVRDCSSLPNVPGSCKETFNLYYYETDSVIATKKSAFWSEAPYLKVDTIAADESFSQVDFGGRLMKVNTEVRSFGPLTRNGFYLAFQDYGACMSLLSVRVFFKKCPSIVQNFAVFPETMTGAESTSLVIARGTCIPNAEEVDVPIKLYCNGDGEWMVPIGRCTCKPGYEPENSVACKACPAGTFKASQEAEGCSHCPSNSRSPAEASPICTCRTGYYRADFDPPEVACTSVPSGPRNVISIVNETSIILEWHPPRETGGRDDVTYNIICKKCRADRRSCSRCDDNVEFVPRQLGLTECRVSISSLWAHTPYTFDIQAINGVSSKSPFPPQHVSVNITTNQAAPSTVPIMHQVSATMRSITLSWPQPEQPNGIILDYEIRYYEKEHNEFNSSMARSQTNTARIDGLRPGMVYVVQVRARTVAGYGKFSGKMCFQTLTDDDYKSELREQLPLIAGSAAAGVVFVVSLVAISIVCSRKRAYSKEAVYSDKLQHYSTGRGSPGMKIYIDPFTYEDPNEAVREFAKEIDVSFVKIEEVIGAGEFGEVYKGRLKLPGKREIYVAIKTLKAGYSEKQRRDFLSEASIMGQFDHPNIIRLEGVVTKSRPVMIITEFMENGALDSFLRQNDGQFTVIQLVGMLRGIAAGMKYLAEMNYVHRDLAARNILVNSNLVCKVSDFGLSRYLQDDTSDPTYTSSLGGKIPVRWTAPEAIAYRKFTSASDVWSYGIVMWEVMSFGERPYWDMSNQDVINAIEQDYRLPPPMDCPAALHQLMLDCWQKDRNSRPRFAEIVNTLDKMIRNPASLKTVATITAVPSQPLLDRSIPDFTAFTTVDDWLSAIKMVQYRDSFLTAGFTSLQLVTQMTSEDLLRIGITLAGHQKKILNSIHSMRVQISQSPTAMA

Sequence of Ephrin type-A receptor 7 (Homo sapiens) (Q15375 28-998 limits assumed): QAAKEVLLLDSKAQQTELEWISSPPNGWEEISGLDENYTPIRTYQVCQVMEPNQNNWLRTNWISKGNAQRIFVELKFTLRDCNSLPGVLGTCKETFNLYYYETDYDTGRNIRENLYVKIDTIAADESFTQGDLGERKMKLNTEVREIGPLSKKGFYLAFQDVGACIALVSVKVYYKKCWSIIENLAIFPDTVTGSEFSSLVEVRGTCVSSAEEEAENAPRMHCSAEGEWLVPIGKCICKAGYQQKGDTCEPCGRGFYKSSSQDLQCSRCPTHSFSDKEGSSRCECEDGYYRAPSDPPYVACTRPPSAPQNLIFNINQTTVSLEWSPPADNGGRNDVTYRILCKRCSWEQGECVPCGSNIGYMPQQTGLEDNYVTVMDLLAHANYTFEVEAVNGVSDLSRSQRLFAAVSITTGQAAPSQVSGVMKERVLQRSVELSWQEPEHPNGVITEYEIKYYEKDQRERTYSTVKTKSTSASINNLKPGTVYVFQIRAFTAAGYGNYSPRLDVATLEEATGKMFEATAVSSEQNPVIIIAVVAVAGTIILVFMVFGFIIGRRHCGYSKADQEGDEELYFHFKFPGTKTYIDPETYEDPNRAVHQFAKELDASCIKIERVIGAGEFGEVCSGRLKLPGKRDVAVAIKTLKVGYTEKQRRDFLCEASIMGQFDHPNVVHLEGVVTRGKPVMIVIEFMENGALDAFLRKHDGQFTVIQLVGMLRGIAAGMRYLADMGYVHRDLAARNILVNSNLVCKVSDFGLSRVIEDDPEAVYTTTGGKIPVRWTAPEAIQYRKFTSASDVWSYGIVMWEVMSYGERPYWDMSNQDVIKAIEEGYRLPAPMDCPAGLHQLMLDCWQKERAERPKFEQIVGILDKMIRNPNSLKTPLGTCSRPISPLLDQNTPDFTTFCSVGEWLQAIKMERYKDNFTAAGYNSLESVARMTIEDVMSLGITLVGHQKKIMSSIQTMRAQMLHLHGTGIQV
Sequence of Ephrin type-A receptor 5 (Homo sapiens) (P54756 whole entry): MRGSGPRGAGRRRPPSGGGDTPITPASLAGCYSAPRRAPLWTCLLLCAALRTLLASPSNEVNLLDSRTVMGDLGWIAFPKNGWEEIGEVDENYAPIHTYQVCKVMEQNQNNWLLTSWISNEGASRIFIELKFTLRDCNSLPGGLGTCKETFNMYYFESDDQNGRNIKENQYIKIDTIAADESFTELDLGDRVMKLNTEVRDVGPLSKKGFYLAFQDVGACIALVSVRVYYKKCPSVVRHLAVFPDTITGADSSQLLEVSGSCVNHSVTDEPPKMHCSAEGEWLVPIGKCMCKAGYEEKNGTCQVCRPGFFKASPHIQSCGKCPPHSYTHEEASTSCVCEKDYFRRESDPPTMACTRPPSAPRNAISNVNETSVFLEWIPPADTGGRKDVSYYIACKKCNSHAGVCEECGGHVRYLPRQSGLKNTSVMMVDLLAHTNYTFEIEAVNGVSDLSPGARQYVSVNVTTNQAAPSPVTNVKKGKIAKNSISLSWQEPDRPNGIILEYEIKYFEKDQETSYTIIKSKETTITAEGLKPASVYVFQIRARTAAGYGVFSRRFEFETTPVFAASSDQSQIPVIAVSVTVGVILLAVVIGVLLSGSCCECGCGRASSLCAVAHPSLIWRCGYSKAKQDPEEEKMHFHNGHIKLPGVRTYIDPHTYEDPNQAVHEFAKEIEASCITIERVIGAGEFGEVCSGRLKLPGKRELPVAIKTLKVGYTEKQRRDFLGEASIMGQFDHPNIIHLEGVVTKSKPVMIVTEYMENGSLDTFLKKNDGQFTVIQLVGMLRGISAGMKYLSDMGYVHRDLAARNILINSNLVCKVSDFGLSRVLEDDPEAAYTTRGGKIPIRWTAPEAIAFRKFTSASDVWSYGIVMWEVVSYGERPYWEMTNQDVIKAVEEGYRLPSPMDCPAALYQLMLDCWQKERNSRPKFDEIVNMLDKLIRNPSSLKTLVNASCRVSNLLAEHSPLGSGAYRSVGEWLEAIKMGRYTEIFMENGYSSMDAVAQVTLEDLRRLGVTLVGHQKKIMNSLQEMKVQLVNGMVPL
Sequence of Ephrin type-A receptor 4 (Homo sapiens) (P54764 whole entry): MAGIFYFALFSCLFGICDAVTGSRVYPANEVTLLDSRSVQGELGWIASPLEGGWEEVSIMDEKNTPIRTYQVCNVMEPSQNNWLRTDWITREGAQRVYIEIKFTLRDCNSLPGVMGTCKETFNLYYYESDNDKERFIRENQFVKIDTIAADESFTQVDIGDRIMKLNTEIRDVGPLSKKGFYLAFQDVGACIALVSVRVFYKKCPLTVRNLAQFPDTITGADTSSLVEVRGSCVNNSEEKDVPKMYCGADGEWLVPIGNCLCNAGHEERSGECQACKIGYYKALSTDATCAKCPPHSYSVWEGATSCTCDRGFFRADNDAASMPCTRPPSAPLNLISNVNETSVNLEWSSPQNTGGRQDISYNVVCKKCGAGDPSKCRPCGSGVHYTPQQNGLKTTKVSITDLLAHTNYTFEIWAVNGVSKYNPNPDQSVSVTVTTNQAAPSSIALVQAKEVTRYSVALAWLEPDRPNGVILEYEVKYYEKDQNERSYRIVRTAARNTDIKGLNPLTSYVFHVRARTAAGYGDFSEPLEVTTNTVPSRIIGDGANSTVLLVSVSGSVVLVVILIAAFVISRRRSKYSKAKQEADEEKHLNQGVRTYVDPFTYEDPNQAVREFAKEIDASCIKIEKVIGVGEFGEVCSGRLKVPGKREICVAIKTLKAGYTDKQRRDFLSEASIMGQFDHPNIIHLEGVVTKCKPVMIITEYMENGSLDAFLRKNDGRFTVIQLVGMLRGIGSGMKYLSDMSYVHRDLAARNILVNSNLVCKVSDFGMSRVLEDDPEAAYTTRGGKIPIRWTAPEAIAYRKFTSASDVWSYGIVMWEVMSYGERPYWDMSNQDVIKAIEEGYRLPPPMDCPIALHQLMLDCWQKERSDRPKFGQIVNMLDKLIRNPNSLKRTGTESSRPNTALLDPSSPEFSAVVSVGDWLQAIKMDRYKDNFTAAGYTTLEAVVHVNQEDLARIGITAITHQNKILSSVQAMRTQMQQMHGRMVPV

SMILES: COc1ccc2c(c1)/C(=C/c1cnc[nH]1)C(=O)N2
- residual activity [1]: 81%

SMILES: O=c1[nH]c2ccccc2n1C1CCN(Cc2ccc(-c3nc4cc5[nH]cnc5cc4nc3-c3ccccc3)cc2)CC1
- residual activity [2]: 76%
- residual activity [3]: 112%
- residual activity [4]: 81%
- residual activity [5]: 114%
- residual activity [1]: 99%
- residual activity [6]: 97%
- residual activity [7]: 93%
- residual activity [8]: 108%
- residual activity [9]: 104%
- residual activity [10]: 93%

SMILES: COc1cc2ncnc(Nc3ccc(OCc4ccccc4)cc3)c2cc1OC
- residual activity [2]: 113%
- residual activity [3]: 118%
- residual activity [4]: 93%
- residual activity [5]: 116%
- residual activity [1]: 104%
- residual activity [6]: 109%
- residual activity [7]: 90%
- residual activity [8]: 118%
- residual activity [9]: 101%
- residual activity [10]: 94%

SMILES: c1cc(-c2cnn3cc(-c4ccc(OCCN5CCCCC5)cc4)cnc23)ccn1
- residual activity [2]: 7%
- residual activity [4]: 39%
- residual activity [7]: 51%
- residual activity [10]: 37%

SMILES: O=[N+]([O-])/C=C/c1ccc2c(c1)OCO2
- residual activity [2]: 95%
- residual activity [3]: 112%
- residual activity [4]: 100%
- residual activity [5]: 103%
- residual activity [1]: 93%
- residual activity [6]: 95%
- residual activity [7]: 89%
- residual activity [8]: 100%
- residual activity [9]: 103%
- residual activity [10]: 115%

SMILES: CC(C)[C@H](CO)Nc1nc(Nc2cccc(Cl)c2)c2ncn(C(C)C)c2n1
- residual activity [2]: 31%
- residual activity [3]: 95%
- residual activity [4]: 47%
- residual activity [5]: 83%
- residual activity [1]: 14%
- residual activity [6]: 76%
- residual activity [7]: 28%
- residual activity [8]: 85%
- residual activity [9]: 46%
- residual activity [10]: 63%

SMILES: COC(=O)[C@@]1(O)C[C@H]2O[C@]1(C)n1c3ccccc3c3c4c(c5c6ccccc6n2c5c31)C(=O)NC4
- residual activity [2]: 5%
- residual activity [3]: 83%
- residual activity [4]: 43%
- residual activity [5]: 66%
- residual activity [1]: 13%
- residual activity [6]: 32%
- residual activity [7]: 4%
- residual activity [8]: 78%
- residual activity [9]: 40%
- residual activity [10]: 39%

SMILES: C[S+]([O-])c1ccc(-c2nc(-c3ccc(F)cc3)c(-c3ccncc3)[nH]2)cc1 (stereo not given)
- residual activity [2]: 86%
- residual activity [3]: 110%
- residual activity [4]: 80%
- residual activity [5]: 96%
- residual activity [1]: 48%
- residual activity [6]: 102%
- residual activity [7]: 65%
- residual activity [8]: 91%
- residual activity [9]: 43%
- residual activity [10]: 106%

SMILES: O=C1NC(=O)c2c1c1c3ccccc3n3c1c1c2c2ccccc2n1C1CCC3O1
- residual activity [5]: 94%
- residual activity [1]: 92%
- residual activity [6]: 100%
- residual activity [7]: 100%
- residual activity [8]: 96%
- residual activity [9]: 94%

SMILES: CCn1cnc2c(Nc3cccc(Cl)c3)nc(N[C@@H]3CCCC[C@@H]3N)nc21
- residual activity [2]: 9%
- residual activity [3]: 98%
- residual activity [4]: 49%
- residual activity [5]: 70%
- residual activity [1]: 15%
- residual activity [6]: 78%
- residual activity [7]: 23%
- residual activity [8]: 89%
- residual activity [9]: 31%
- residual activity [10]: 32%

SMILES: CC(C)(C)c1cc(C=C(C#N)C#N)cc(Br)c1O
- residual activity [2]: 106%
- residual activity [3]: 113%
- residual activity [5]: 107%
- residual activity [1]: 97%
- residual activity [6]: 109%
- residual activity [7]: 102%
- residual activity [8]: 117%
- residual activity [9]: 99%
- residual activity [10]: 106%

SMILES: COc1ccc2c(c[n+](C)c3c4cc5c(cc4ccc23)OCO5)c1OC
- residual activity [2]: 92%
- residual activity [6]: 94%
- residual activity [7]: 79%
- residual activity [10]: 89%

SMILES: COc1cc(OC)c(/C=C2\C(=O)Nc3ccccc32)c(OC)c1
- residual activity [2]: 84%
- residual activity [3]: 103%
- residual activity [4]: 105%
- residual activity [5]: 128%
- residual activity [1]: 101%
- residual activity [6]: 94%
- residual activity [7]: 94%
- residual activity [8]: 95%
- residual activity [9]: 84%
- residual activity [10]: 100%

SMILES: CCc1nc(-c2ccc(OC)cc2)[nH]c1-c1ccncc1
- residual activity [3]: 114%
- residual activity [4]: 109%
- residual activity [5]: 116%
- residual activity [1]: 104%
- residual activity [6]: 114%
- residual activity [7]: 100%

SMILES: O=C1c2ccccc2-c2nc3nnnn3nc21
- residual activity [3]: 115%
- residual activity [4]: 102%
- residual activity [5]: 115%
- residual activity [1]: 124%

SMILES: O=C1Nc2ccc3ncsc3c2/C1=C/c1c[nH]cn1
- residual activity [2]: 28%
- residual activity [3]: 102%
- residual activity [4]: 68%
- residual activity [5]: 89%
- residual activity [1]: 42%
- residual activity [6]: 77%
- residual activity [7]: 17%
- residual activity [8]: 95%
- residual activity [9]: 72%
- residual activity [10]: 60%

SMILES: N/C(=N\[N+](=O)[O-])N/N=C\c1ccc(-c2cccc([N+](=O)[O-])c2)o1
- residual activity [2]: 79%
